GLP1R inv ag – acts as inverse agonist at human GLP-1 receptor | P43220 | HEK293 GLP-1R CRE-luciferase, luminescence, 24 h; GLP-1R form is constitutively active | Potency, µM (doses to about 38.3 µM), for inactives: at the highest dose activity change, negative = inhibition, usual class: inhibitors | hit rate 1.6% among 410,000; further: potency means the concentration at half of the fitted maximal effect; on the % scale 0 is the no-effect control and ±100 the full control effect; nearly all actives have a fitted effect of over 55% in size
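Inverse agonists were sought by their lowering of basal cAMP reporter luciferase output in HEK293 cells stably carrying constitutively active human GLP-1R, after 24 h compound treatment.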
hERG WT inh – blocks the wildtype human KCNH2 potassium channel. Q12809. U2OS, BacMam KCNH2, thallium flux FluxOr; stronger effect = lower value. activity change, % at 1.84 µM. hit rate 0.37% among 340,000;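 active means maximum activity change below -70%; inconclusive means maximum activity change between -70% and -50%; inactive means maximum activity change above -50%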; further: on the % scale 0 is the no-effect control and ±100 the full control effect
Target sequence (Q12809 whole entry, looked up): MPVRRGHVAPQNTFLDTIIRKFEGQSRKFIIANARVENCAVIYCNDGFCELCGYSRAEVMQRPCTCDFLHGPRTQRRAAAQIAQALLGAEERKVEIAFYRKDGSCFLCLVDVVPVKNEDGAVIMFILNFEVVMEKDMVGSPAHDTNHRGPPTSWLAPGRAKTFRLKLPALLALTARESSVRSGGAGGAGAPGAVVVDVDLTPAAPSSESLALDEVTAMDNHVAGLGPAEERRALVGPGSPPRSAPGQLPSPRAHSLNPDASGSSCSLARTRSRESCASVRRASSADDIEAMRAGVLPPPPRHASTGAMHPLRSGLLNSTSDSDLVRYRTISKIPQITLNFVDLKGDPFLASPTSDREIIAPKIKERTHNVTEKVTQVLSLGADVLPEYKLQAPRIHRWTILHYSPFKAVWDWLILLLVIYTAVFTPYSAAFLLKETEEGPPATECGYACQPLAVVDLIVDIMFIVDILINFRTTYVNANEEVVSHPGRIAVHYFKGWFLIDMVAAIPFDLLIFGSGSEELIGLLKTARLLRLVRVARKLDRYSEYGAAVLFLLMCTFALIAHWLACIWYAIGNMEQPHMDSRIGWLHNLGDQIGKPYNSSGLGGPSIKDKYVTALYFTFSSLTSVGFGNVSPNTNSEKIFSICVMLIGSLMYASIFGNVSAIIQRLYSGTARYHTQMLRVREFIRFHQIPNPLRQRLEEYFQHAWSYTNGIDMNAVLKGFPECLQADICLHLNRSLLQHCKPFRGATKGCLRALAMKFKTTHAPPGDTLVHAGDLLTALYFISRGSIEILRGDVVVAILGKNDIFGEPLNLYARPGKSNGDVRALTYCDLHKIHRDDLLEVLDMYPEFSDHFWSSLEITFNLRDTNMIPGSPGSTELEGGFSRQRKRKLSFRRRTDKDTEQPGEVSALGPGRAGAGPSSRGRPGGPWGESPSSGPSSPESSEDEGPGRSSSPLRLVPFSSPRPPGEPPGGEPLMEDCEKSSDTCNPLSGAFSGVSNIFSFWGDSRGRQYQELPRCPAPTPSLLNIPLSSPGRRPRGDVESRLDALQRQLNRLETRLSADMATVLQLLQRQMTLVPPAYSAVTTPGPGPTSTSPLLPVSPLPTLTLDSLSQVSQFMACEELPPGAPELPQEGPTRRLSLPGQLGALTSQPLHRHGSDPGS
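U2OS cells were transduced with wild-type KCNH2 virus (2.03 x 10^8 / mL) for 4 h at room temperature, then cultured overnight at 37 C. Thallium flux was read with FluxOr dye. Rate constants were normalized to DMSO controls.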
HEK293 tox – cytotoxicity in counter-screen for GLP-1R inverse agonists. HEK293 cAMP-luciferase reporter cells, luminescence, 24 h. Potency, µM (series often up to 38.3 µM), without a hit: top-dose activity change, negative = inhibition, most hits filed as inhibitors. hit rate 0.13% among 410,000;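 further: loss of luciferase light is scored as toxicity; potency means the concentration at half of the fitted maximal effect; on the % scale 0 is the no-effect control and ±100 the full control effect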
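Luminescence readout: signal drop marks cytotoxicity. Plated cells grew 12 h at 37 °C, 5% CO2, received 23 nL compound for 24 h, then got luciferase reagent, read after 12 min at RT.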
KCNH2 3.1 block – KCNH2 3.1 (human) potassium channel inhibition. U2OS KCNH2 3.1, thallium flux FluxOr; stronger effect = lower value. activity change, % (tested at about 1.8 µM). hit rate 0.95% among 340,000;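 active means maximum activity change below -70%; inconclusive means maximum activity change from -70% to -50%; inactive means maximum activity change above -50%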;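 further: thallium influx rate constant from kinetic fluorescence after stimulation buffer; on the % scale 0 is the no-effect control and ±100 the full control effect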
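FluxOr-based Tl+ influx in U2OS cells transduced with KCNH2 3.1 virus; rate constants normalized to DMSO controls.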
GLS inhibitor – blocks human kidney-isoform glutaminase activity | Potency, µM (doses to about 45.5 µM), without a hit: at the highest dose activity change, negative = inhibition, most hits filed as inhibitors | AID 624170 | GLS enzymatic activity, qHTS titration | hit rate 0.21% among 410,000 | O94925; further: potency means the concentration at half of the fitted maximal effect; on the % scale 0 is the no-effect control and ±100 the full control effect
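Enzyme dispensed in phosphate buffer (45 mM, pH 8.2, 0.02% Tween-20), compounds pinned in, then 1 mM L-glutamine solution and the glutamate oxidase–HRP–Amplex Red mix added; fluorescence read immediately and again after 30 min at room temperature.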
GLP-1R agonist – activates the human GLP-1 receptor. AID 624172. hit rate 0.007% among 380,000. P43220. HEK293 GLP-1R CRE-luciferase, luminescence, 4-6 h; cells express a hypersensitive GLP-1R form. Potency, µM (titrated, usually from 45.6 µM), for inactives: top-dose activation, actives largely listed as activators; further: potency means the concentration at half of the fitted maximal effect; % of control where 0% means no effect
Numbers without * were called inactive; i = inactive; ? = inconclusive; · = not tested or not shown. A selection: hits, their analogues and other compounds. The true share with any hit is near 2.8%. Unless noted, the call rests on the fitted dose curve; in most records, active means well fitted curve in the direction sought with a large enough effect; inconclusive means small, poorly fitted or top-dose-only effect, or another doubt; inactive means no such curve, though single readings can be large; an effect the other way counts as inactive or inconclusive.

SMILES	GLP1R inv ag	hERG WT inh	HEK293 tox	KCNH2 3.1 block	GLS inhibitor	GLP-1R agonist
O=C(C(Cc1ccccc1)n1cccc1)N1CCN(c2cccc(Cl)c2)CC1 (configuration not stated)	11.2µM*	9.8	-6.8%	2.7	-0.1%	-1.8%
CCN(CC)S(=O)(=O)c1cccc(C(=O)NCCc2ccccc2)c1	1.3%	-3.9	10.1%	16.4	-0.5%	2.3%
Cc1ccc(CNC(=O)C(Cc2ccccc2)NS(=O)(=O)c2ccc(Br)s2)cc1 (configuration not stated)	10µM*	1.6	-10.2%	-1.4	1.6%	6.8%
CCOC(=O)C1(Cc2cccc(OC)c2)CCCN(Cc2cc(OC)c(O)c(OC)c2)C1 (configuration not stated)	-13.6%	-134.1*	2.3%	-193.4*	13.1%	3.2%
O=C(NNc1cccc(Cl)n1)c1c(F)cccc1F	19.2%	11.7	-0.1%	-6.9	7.94µM*	3.5%
O=C(CN1C(=O)COc2ccc(S(=O)(=O)N3CCOCC3)cc21)N1CCN(c2ccccc2F)CC1	5.4%	·	0.6%	·	-18.6%	7.1%
O=C(NCc1ccc(OC(F)(F)F)cc1)C1CC2Cn3c(nc4ccccc43)C2N1Cc1ccccc1 (configuration not stated)	?	-75.8*	-19.1%	-97.8*	8.8%	-5.0%
CCN(C[C@H]1N[C@@](CC)(C(=O)OC)[C@H]2C(=O)N(Cc3ccccc3)C(=O)[C@@H]12)C(=O)Nc1ccc(C(F)(F)F)cc1	-3.1%	-4.7	8.1%	-75.3*	15.7%	-2.7%
Cc1ccc(-c2cccc(C3CC=CC4C3C(=O)N(Cc3ccccc3)C4c3cc(C)ccc3F)c2)cc1 (configuration not stated)	4.47µM*	-10.5	-20.4%	14.0	10.5%	-4.1%
Cc1cc(C)n(-c2nc3ccccc3nc2N2CCCC2)n1	-27.4%	10.9	-0.8%	-4.4	4.0%	4.6%
Cc1ccc(NC(=O)c2ccc3c(c2)S(=O)(=O)c2ccccc2C3=O)cc1S(=O)(=O)N1CCOCC1	5.6%	-136.3*	2.1%	-190.4*	-2.7%	-3.8%
CCc1ccc(NC(=O)CCNS(=O)(=O)c2ccc3c(c2)oc(=O)n3C)cc1	10.3%	·	-3.2%	·	0.1%	·
NC(=S)NN=C1c2ccccc2-c2c(F)c(F)c(F)c(F)c21	?	-1.2	11.2µM*	3.4	-6.0%	-2.6%
CC1CCC(C(C)C)C(OC(=O)Cn2c(-c3ccc(Cl)cc3)[n+](C)c3ccccc32)C1 (configuration not stated)	10µM*	-9.0	10µM*	-8.8	4.5%	-1.6%
Cc1ccc(C)c(CN2C(=O)c3ccccc3S(=O)c3ccc(C(=O)N4CCN(c5ccccn5)CC4)cc32)c1 (configuration not stated)	2.24µM*	i	-10.4%	0.0	-3.3%	14.2%
COc1cccc(C(=O)C2CCCN(Cc3cn[nH]c3C3CCCCC3)C2)c1 (configuration not stated)	10µM*	20.7	-6.8%	-0.8	1.9%	14.2%
CC(=O)N(Cc1ccc(F)cc1)C1=C(NCc2ccccc2)C(=O)c2ccccc2C1=O	10µM*	0.4	?	-23.6	-9.3%	-12.4%
Cc1ccccc1NC(=O)OCc1cccnc1Sc1ccc(Cl)cc1	-25.2%	-2.8	-2.8%	-6.5	-1.8%	3.5%
CC(=O)Nc1ccc(NC(=O)c2ccc(-c3c(C)noc3C)c3ccoc23)cc1	6.1%	·	-5.2%	·	10.8%	0.0%
CCN(c1cccc(C)c1)c1ncnc2c1cnn2-c1cccc(Cl)c1	-1.5%	·	-12.5%	·	-9.3%	·
COc1ccc(CCn2c3c(c(=O)[nH]c2=O)C(NC(=O)c2ccccc2F)(C(F)(F)F)C(=O)N3)cc1OC (configuration not stated)	7.5%	·	1.0%	·	-3.5%	·
Cc1cccc(C(=O)N2CCC(=O)N(C(COCc3cccc(C(F)(F)F)c3)Cc3ccccc3)CC2)c1 (configuration not stated)	?	6.2	-25.1%	-2.1	10.1%	-2.8%
CCOc1ccc(C(CC(=O)Nc2cc(C)c(Cl)cc2OC)N2Cc3ccccc3C2=O)cc1OC (configuration not stated)	-18.0%	·	-6.6%	·	1.4%	-4.9%
NCCCC[C@H](NC(=O)[C@@H]1CCCN1C(=O)[C@@H]1CSSC[C@H](NC(=O)CNC(=O)CNC(=O)CN)C(=O)N[C@@H](Cc2ccc(O)cc2)C(=O)N[C@@H](Cc2ccccc2)C(=O)N[C@@H](CCC(N)=O)C(=O)N[C@@H](CC(N)=O)C(=O)N1)C(=O)NCC(N)=O	·	·	·	·	27.0%	-0.3%
CSc1nc(O)c(/C=C2\C=Nc3ccccc32)[nH]1	21.9%	0.9	?	5.9	13.2%	5.8%
SMILES	GLP1R inv ag	hERG WT inh	HEK293 tox	KCNH2 3.1 block	GLS inhibitor	GLP-1R agonist
CCNNC(=O)C(O)(c1cccc(C)c1)c1cccc(C)c1	18.2%	0.9	-4.2%	16.0	21.7%	-13.4%
CCOC(=O)N1CCC(N(CCN(C)C)C(=S)Nc2cccc(Cl)c2)CC1	11.2µM*	9.6	-4.5%	2.9	20.3%	-1.3%
CCOC(=O)c1cc(N2CCCCC2)nc2ccccc12	7.94µM*	-34.4	225.1%	·	-13.1%	1.3%
Cc1ccc(C)c(Nc2nnc(-c3ccc(C)c(S(=O)(=O)NCC4CCCO4)c3)c3ccccc23)c1 (configuration not stated)	11.2µM*	·	7.5%	·	13.6%	·
Cc1sc2ncnc(N3CCC(C(=O)Nc4cc(Cl)ccc4Cl)CC3)c2c1C	10µM*	-3.5	-17.3%	-4.2	0.1%	-4.4%
O=C(/C=C/c1ccc(Br)cc1)N1CCN(c2cccc(C(F)(F)F)c2)CC1	10µM*	-11.3	-11.8%	-44.3	-10.7%	-2.2%
COc1ccc(N(C)C(=O)NCc2noc3ccc(C)cc23)c(OC)c1	17.1%	·	1.6%	·	-1.0%	·
Cn1cc(S(=O)(=O)c2cccc(Cl)c2)c(=O)c2cc(F)c(N3CCN(c4ccc(F)cc4)CC3)cc21	0.9%	·	12.3%	·	6.9%	·
CCOC(=O)c1cnc(-n2nc(C)cc2C)nc1NC1CCCCC1	1.26µM*	-104.6*	1µM*	-11.7	-1.2%	0.2%
O=C(O)c1ccccc1-c1c2cc(I)c(=O)c(I)c-2oc2c(I)c(O)c(I)cc12	-14.8%	-10.6	?	-11.3	?	-0.4%
CN1CCN(c2ccc([N+](=O)[O-])cc2S(=O)(=O)N2CCOCC2)CC1	10.5%	6.2	-8.0%	21.3	-4.1%	5.5%
O=C(Nc1c(C(=O)Nc2cccc(F)c2)oc2ccccc12)c1cc2ccccc2o1	7.1%	·	0.5%	·	3.7%	-4.5%
Cc1ccc(CNC(=O)c2cccc(Nc3nc4ccccc4n4nnnc34)c2)cc1	21.4%	·	8.9%	·	0.2%	·
Cc1cccc(C(O)(C(=O)NNc2ccc3ccccc3n2)c2cccc(C)c2)c1	4.47µM*	-28.3	-2.5%	-9.0	0.9%	-4.0%
O=C(COC(=O)c1cc([N+](=O)[O-])ccc1N1CCOCC1)NCc1ccccc1	50.5%	2.0	?	3.8	-0.4%	13.1%
CC(=O)Nc1sc2c(c1CN1CCN(c3ccc(F)cc3)CC1)CCCC2	7.08µM*	13.2	-1.1%	-22.9	7.5%	-3.2%

Assay outcomes (PubChem)
